# Measured values published in PubChem BioAssay AID1645882 (National Center for Advancing Translational Sciences (NCATS), 2021).
# Values joined by “and” are separate entries in the source; they are usually repeats but may differ in a detail not shown here. Equal values may be shown once. The whole screen tested about 16,000 compounds, of which about 120 (0.75%) were called active. About 4% were inconclusive and are not listed. Calls follow the shape of the dose curve; as a rule, active = well fitted inhibition curve with a large enough effect; inconclusive = small, poorly fitted or top-dose-only effect; inactive = no such curve, though single readings can be large or run the other way. The list comes from a sample in which actives are over-represented; it also holds similar structures and randomly drawn compounds. A call without a number means that no potency is given here. The source holds several records for some structures; these can differ, active in one and inactive in another.
# Biological target: Rap guanine nucleotide exchange factor 3 (Homo sapiens) (UniProt O95398)
# Sequence (O95398 whole entry, looked up): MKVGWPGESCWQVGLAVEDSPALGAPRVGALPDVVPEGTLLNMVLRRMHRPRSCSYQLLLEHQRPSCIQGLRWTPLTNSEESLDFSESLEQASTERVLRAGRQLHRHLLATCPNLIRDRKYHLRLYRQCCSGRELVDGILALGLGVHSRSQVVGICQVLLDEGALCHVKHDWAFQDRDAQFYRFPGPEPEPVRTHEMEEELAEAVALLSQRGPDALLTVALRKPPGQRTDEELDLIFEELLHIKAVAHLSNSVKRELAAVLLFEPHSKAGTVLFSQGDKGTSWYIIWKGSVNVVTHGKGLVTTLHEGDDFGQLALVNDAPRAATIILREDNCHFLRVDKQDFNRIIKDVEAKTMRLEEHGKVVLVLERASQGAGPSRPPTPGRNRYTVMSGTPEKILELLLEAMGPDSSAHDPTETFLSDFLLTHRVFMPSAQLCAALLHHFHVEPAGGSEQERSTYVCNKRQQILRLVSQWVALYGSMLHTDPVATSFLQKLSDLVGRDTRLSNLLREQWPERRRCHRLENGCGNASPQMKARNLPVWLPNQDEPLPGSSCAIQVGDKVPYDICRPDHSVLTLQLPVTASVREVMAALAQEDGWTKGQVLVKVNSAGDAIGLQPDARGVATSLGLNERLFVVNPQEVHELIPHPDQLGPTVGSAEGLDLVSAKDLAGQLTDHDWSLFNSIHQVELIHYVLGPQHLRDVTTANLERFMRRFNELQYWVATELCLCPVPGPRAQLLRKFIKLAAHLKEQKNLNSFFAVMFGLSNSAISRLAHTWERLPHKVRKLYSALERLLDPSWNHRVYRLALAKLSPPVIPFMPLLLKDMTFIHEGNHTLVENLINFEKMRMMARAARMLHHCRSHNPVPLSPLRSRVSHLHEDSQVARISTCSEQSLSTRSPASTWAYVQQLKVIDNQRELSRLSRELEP
# Assay: Validation qHTS for antagonist of cAMP-regulated guanine nucleotide exchange factor 3 (EPAC1); also: nearly all actives have a fitted effect of over 75% in size
# Details: EPAC1 Rap1B-BODIPY-GDP exchange, fluorescence; series mostly up to 150 µM
# Outline: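 Nucleotide exchange followed as fluorescence loss when BODIPY-GDP leaves Rap1B (480 nm excitation, 540 nm emission), read at 5 min intervals over 30 min. Reaction: 100 nM EPAC1, 250 nM RAP1B-BODIPY-GDP, 50 uM GDP; ATA and DMSO define normalization.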
# Potency is read from the fitted curve at half-maximal effect.
SMILES,Potency,"activity change, negative = inhibition"
Cc1cc(=O)oc2c(O)c(O)ccc12,inactive,
Nc1nc2c(nc(Br)n2C2OC3COP(=O)(O)O[C@@H]3C2O)c(=O)[nH]1 (stereo not given in full),inactive,
COc1cccc(-c2nc(N3CCNCC3)c3ccccc3n2)c1,inactive,
CC(=O)c1ccc2oc3ccccc3c(=O)c2c1,inactive,
Cc1cc(C(C#N)c2ccc(Cl)cc2)c(Cl)cc1NC(=O)c1cc(I)cc(I)c1O (stereo not given),50.1 µM (active),
CC(=O)Oc1cc(OC(C)=O)c2c(c1)OC(c1ccc(OC(C)=O)c(OC(C)=O)c1)C(OC(C)=O)C2 (stereo not given),inactive,
Cc1nc(N=Nc2ccc(C(=O)O)cc2)c(COP(=O)(O)O)c(C=O)c1O,inactive,
CC1(C)S[C@@H]2[C@H](NC(=O)C(N)c3ccccc3)C(=O)N2[C@H]1C(=O)OC1OC(=O)c2ccccc21 (stereo not given in full),inactive,
Cc1cc(C(=O)NCc2nc(-c3ccccc3NC(=O)C3CCCO3)oc2C)nc(C)n1 (stereo not given),inactive,
CCCCCCCCCCCC[N+](C)(C)Cc1ccccc1,inactive,
O=C(c1csnn1)N1CCC[C@@]2(CCN(c3ncccn3)C2)C1,inactive,
Cc1ccc(CN2C[C@H](Sc3ccccn3)C[C@H]2C(=O)Nc2ccc3sc(C)nc3c2)c(C)c1,inactive,
Cc1c(S(=O)(=O)O)oc2c1C(=O)C(=O)c1c-2ccc2c1CCCC2(C)C,100 µM (active),
O=c1c(-c2ccc(Cl)cc2)nc2cnc(N3CCNCC3)nc2n1CCc1ccccc1,inactive,
CN(C)/N=N/c1nc[nH]c1C(N)=O,inactive,
C=CC(C)(C)c1[nH]c2ccccc2c1C1=C(O)C(=O)C(c2c[nH]c3c(CC=C(C)C)cccc23)=C(O)C1=O,56.2 µM (active),
O=C(Nc1ccc(S(=O)(=O)N2CCOCC2)cc1)c1cc(Cl)ccc1NS(=O)(=O)c1ccc(Cl)s1,112 µM (active),
COC(=O)C[C@H]1c2ccccc2S(=O)(=O)N1Cc1ccc(OC)cc1,inactive,
Cc1noc(C)c1-c1cc(N(C)C)ncn1,inactive,
CC1O[C@@H](O[C@@H]2C(O)C[C@H](O[C@@H]3C(O)C[C@@H](OC4CC[C@@]5(C)C6CC(O)[C@@]7(C)C(C8=CC(=O)OC8)CC[C@@]7(O)C6CC[C@@H]5C4)OC3C)OC2C)CC(O)[C@H]1O (stereo not given in full),inactive,
Cc1c(C(=O)N(C)CC2CCCN(C)C2)cnn1-c1nccc(-c2ccco2)n1 (stereo not given),inactive,

SMILES,Potency,"activity change, negative = inhibition"
Nc1ncnc2c1nc(Cl)n2C1OC(CO)C(O)C1O (stereo not given),inactive,
CCOC(=O)[C@@H](C)N(C(=O)OC(C)(C)C)S(=O)(=O)N(Cc1ccccc1)[C@@H](C(=O)OC)C(C)C,inactive,
O=C(Nc1ccc(C(=O)Nc2ccc(C(=O)Nc3ccc(S(=O)(=O)O)c4cc(S(=O)(=O)O)cc(S(=O)(=O)O)c34)cc2)cc1)Nc1ccc(C(=O)Nc2ccc(C(=O)Nc3ccc(S(=O)(=O)O)c4cc(S(=O)(=O)O)cc(S(=O)(=O)O)c34)cc2)cc1,39.8 µM (active) and 8.91 µM (active),
NC(C(=O)O)c1cc(O)c(Cl)c(O)c1 (stereo not given),56.2 µM (active),
O=C(c1cnsn1)N1CCOc2ccc(CN3CCOCC3)cc2C1,inactive,
O=C(c1cccc(F)c1)N1CCC[C@@]2(CCN(Cc3ccncc3)C2)C1,inactive,
Cc1cc2c(C(C)C)c(O)c(O)c(C=O)c2c(O)c1-c1c(C)cc2c(C(C)C)c(O)c(O)c(C=O)c2c1O,50.1 µM (active) and 39.8 µM (active) and 79.4 µM (active),
Nc1ncnc2c1nc(Br)n2C1CC(O)C(CO)O1 (stereo not given),inactive,
C/C(N[C@@H]1CSCC1O)=C1/C(=O)CC2[C@@H]1C2(C)C (stereo not given in full),inactive,
Cc1c(C)c2c(c(C)c1O)CCC(C)(CCCC(C)CCCC(C)CCCC(C)C)O2 (stereo not given),inactive,
COc1cc(=O)n2c(c1C(=O)N(C)Cc1ccsc1)CCN(Cc1c(C)nc3sccn13)CC2,inactive,
Nc1ncnc2c1nc(Br)n2[C@H]1O[C@H]2COP(=O)(O)O[C@H]2[C@@H]1O,2.51 µM (active),
O=S(=O)(c1ccccc1)N1CCC2(CCCN(c3ccccc3)C2)CC1,inactive,
CC(=O)CC/C=C(\C)CC/C=C(\C)CC/C=C(\C)CCC=C(C)C,inactive,
CCCCCCC[n+]1ccc(C)c2ccccc21,inactive,
CC(N)C(=O)OC(C)(C)Cc1ccc(Cl)cc1 (stereo not given),inactive,
N#CC[C@H](Cc1ccccc1)N1CCN(Cc2ccccc2)CCC1=O,inactive,
CC1COC2=C1C(=O)C(=O)c1c2ccc2c1CCCC2(C)C (stereo not given),inactive,
O=C(/C=C/c1ccc(O)c(O)c1)OCCc1ccccc1,inactive,
O=C(NCC1Cc2cccc(-c3cnccn3)c2O1)c1ccc2c(c1)OCCO2 (stereo not given),inactive,
[N-]=[N+]=Nc1nc2c(N)ncnc2n1C1OC(CO)C(O)C1O (stereo not given),inactive,

SMILES,Potency,"activity change, negative = inhibition"
CCn1nc(C)cc1C(=O)N1CCC2(CC1)c1ccccc1[C@@H](NC(=O)c1cccnc1)[C@@H]2O,inactive,
COc1ccc(-c2nc3cnc(Nc4cccc(OC)c4)nc3n(Cc3cccs3)c2=O)cc1,100 µM (active),
COc1ccc(C(=O)C[n+]2ccccc2Cl)cc1,inactive,
C1=C(c2ccc3c(c2)CN(Cc2cccn2-c2ncccn2)CCO3)Cc2ccccc21,inactive,
COCc1c(C(=O)NC2CCCCC2)cnn1-c1nccc(-c2cc(C)sc2C)n1,inactive,
c1ccc(Cc2nnc3n2CCN(Cc2cnc(-c4ccccc4)s2)CC3)cc1,inactive,
O=c1c(O)c(-c2ccccc2)oc2cc(O)cc(O)c12,inactive,
c1cncc(CNc2nc(-c3ccc4c(c3)OCO4)nc3ccccc23)c1,inactive,
COC(=O)N1CCC[C@@]2(CCN(Cc3nccs3)C2)C1,inactive,
COc1ccc(C(=O)NCC2Cc3cc(C)cc(-c4cc(C(C)=O)ccc4F)c3O2)c(OC)c1OC (stereo not given),inactive,
Cc1ccccc1C1(CC(=O)N2CC3(C)CC2CC(C)(C)C3)CC(=O)N(Cc2cccnc2)C1=O (stereo not given),inactive,
CCCCCCCCCCCCN1[C@@H](CC(=O)OC)c2cc(C(F)(F)F)ccc2S1(=O)=O,inactive,
N#C/C(=C\c1ccc(O)c(O)c1)C(=O)NCCCCc1ccccc1,100 µM (active),
COc1ccc(OC)c(-c2ccnc(-n3ncc(C(=O)N(C)CCc4ccccn4)c3C)n2)c1,inactive,
C[C@H](CC[C@@H]1OC1(C)C)C1CC[C@H]2[C@@H]3CC=C4C[C@@H](O)CC[C@]4(C)[C@H]3CC[C@]12C (stereo not given in full),inactive,
Cc1cc(C)cc(C(=O)N(C)[C@H](Cc2ccc(-c3ccccc3)cc2)C(=O)N[C@@H](Cc2c[nH]c3ccccc23)C(=O)O)c1,112 µM (active),
Nc1nc2c(nc(Br)n2[C@@H]2O[C@H]3COP(=O)(O)O[C@H]3[C@@H]2O)c(=O)[nH]1,inactive,
CCN(CC)CCOC[C@H]1O[C@@H](O)[C@H](OCCN(CC)CC)[C@@H](O)[C@@H]1O,inactive,
Clc1ccc2ncnc(NCc3ccc4c(c3)OCO4)c2c1,inactive,
CC1CC[C@@]2(C(=O)O)CC[C@]3(C)C(=CCC4[C@@]5(C)CCC(O)C(C)(C)C5CC[C@@]43C)C2C1C (stereo not given in full),inactive,
Nc1ccc(O)c(C(=O)O)c1,inactive,

SMILES,Potency,"activity change, negative = inhibition"
CCC1CN(CC(=O)NC(C)c2c(C)nn(C)c2C)Cc2cc(OC)ccc2O1 (stereo not given),inactive,
Cc1cc2ccccc2c[n+]1CC(=O)c1ccc(F)cc1,inactive,
CCc1ccc(CCOc2ccc(CC3SC(=O)NC3=O)cc2)nc1 (stereo not given),inactive,
Cc1ncc2c(c1CNC(=O)c1ccc3c(c1)OCO3)CCN(C(=O)c1scc3c1CCCC3)C2,inactive,
N#Cc1cccc(NC(=O)N2CCC3(CC2)CCN(C(=O)c2cnccn2)CC3)c1,inactive,
COc1ccc(CNc2ncnc3ccc(-c4ccc(N(C)C)cc4)cc23)c(OC)c1,inactive,
COc1cccc(Cn2c(=O)c(-c3ccc(F)c(F)c3)nc3cncnc32)c1,inactive,
O=S(=O)(NCc1ccccc1)[C@@H]1CC2C=CC1C2 (stereo not given in full),inactive,
CC(=O)N[C@@H](CSC/C=C(\C)CC/C=C(\C)CC/C=C(\C)CCC=C(C)C)C(=O)O,56.2 µM (active),32.8% [at 15.3 µM] (inactive)
Cc1c(C)c2c(c(C)c1O)CC[C@@](C)(CCC[C@H](C)CCC[C@H](C)CCCC(C)C)O2,inactive,
CC1(COc2ccc(CC3SC(=O)NC3=O)cc2)CCCCC1 (stereo not given),35.5 µM (active),12.3% [at 15.3 µM] (inactive)
C[C@@H](NC(=O)/C(C#N)=C/c1ccc(O)c(O)c1)c1ccccc1,inactive,
O=c1cc(-c2ccc(O)c(O)c2)oc2cc(OC3OC(CO)C(O)C(O)C3O)cc(O)c12 (stereo not given),39.8 µM (active),
COc1cc2c(cc1OC)CN(C(=O)[C@@H]1C[C@H](NCc3cn(C)c4ccccc34)CN1C1Cc3ccccc3C1)CC2,inactive,
CC(C)c1ccc2c(c1)c(SC(C)(C)C)c(CC(C)(C)C(=O)O)n2Cc1ccc(Cl)cc1,28.2 µM (active),
O=C(Nc1ccc(Cl)cc1)Nc1ccc(Cl)c(Cl)c1,inactive,
O=C(O)c1cc(N=Nc2ccc(O)c(C(=O)O)c2)ccc1O,inactive,
Cc1cc(C)n(-c2cccc(C(=O)NCC3Cc4cccc(-c5cccnc5)c4O3)c2)n1 (stereo not given),inactive,
C[C@@H]1C(=O)CC2C(C)(C)CCC[C@]2(C)[C@@]1(O)CCc1ccoc1 (stereo not given in full),inactive,
O=C(O)c1cc(-c2ccccc2)nc2ccccc12,inactive,
